Measurements: ChEMBL document CHEMBL1157539, “Thousands of chemical starting points for antimalarial lead identification” (Nature, 2010)

Experiments:
Format in all cases: functional
Plasmodium falciparum [1] = experiment: GSK_TCMDC: Inhibition of Plasmodium falciparum 3D7 in whole red blood cells, using parasite LDH activity as an index of growth. Test compounds present at 2uM
Plasmodium falciparum [2] = experiment: GSK_TCMDC: Inhibition of Plasmodium falciparum Dd2 in whole red blood cells, using parasite LDH activity as an index of growth. Test compounds present at 2uM
HepG2 = experiment: GSK_TCMDC: Percent inhibition of human HepG2 cell line. Test compounds present at 10uM.

Row | Structure (SMILES) | Inhibition (Plasmodium falciparum [1]) [%] | Inhibition (Plasmodium falciparum [2]) [%] | Inhibition (HepG2) [%]
1 | CC(C)(C)c1ccc(-c2ccccc2CNC(=O)c2cccc(O)c2)cc1 | 99 | 88 | 3
2 | O=C(O)C(F)(F)F.c1cc(CNCC2CCCO2)cc(-c2ccc(-c3nc4ccccc4[nH]3)s2)c1 (centres undefined) | 95 | 30 | 8
3 | CC[C@H](C)CNC(=O)c1cccc(-c2cccc(CNCC3CNCCCO3)c2)n1.O=C(O)C(F)(F)F (some centres undefined) | 91 | 54 | 15
4 | CSc1cccc(Nc2nc3ccc(S(=O)(=O)NC(C)C(C)C)cc3n2[C@H](C)C(C)(C)C)c1 (some centres undefined) | 97 | 98 | 0
5 | Cc1ccccc1NC(=S)NC1CCN(CCCCCNC(=O)/C=C/c2ccc(Cl)c(Cl)c2)CC1 | 99 | 7 | 14
6 | O=S(=O)(c1cc(Cl)sc1Cl)N(CCC(O)(C(F)(F)F)C(F)(F)F)Cc1cccc(O)c1 | 98 | 97 | 0
7 | Cc1cccc2nc(-c3ccc(-c4cccc(CNCc5cccc(N)c5)c4)cc3)[nH]c12.O=C(O)C(F)(F)F | 100 | 87 | 0
8 | CN(C)c1ccc(N2C(N)=NC(N)=NC23CCCC3)cc1.Cl | 97 | 0 | 1
9 | Cl.N#Cc1ccc2c(c1)CCN(CCC1CCC(NC(=O)c3cccc(-c4ccc(F)cc4)c3)CC1)CC2 (centres undefined) | 92 | 10 | 32
10 | CCOc1ccc(C(=O)Nc2cc(Br)c3c(c2)CNCC3)cc1C(F)(F)F.Cl | 98 | 22 | 15
11 | Oc1cc(NC[C@H]2CCC[C@@H]2NCc2cc(Br)cc(Br)c2)nc2ccccc12 | 100 | 45 | 21
12 | C[C@H](CNc1ccnc(Nc2ccc3[nH]c(=O)[nH]c3c2)n1)c1ccccc1.O=CO | 100 | 0 | 61
13 | CCCCNC(=N)Nc1ccc(OCCCOc2ccc(NC(=N)NCCCC)cc2)cc1 | 96 | 97 | 15
14 | Cl.Oc1cc(-c2nc(C3(CNCc4ccc(Cl)cc4)CCCCC3)[nH]c2-c2ccncc2)ccc1Cl | 100 | 99 | 35
15 | O=C(Nc1cccc(CN2CCCN(Cc3ncc[nH]3)CC2)c1)c1ccc(-c2ccccc2)cc1.O=C(O)C(F)(F)F | 100 | 56 | 23
16 | Cl.Oc1ccc(Nc2nc(N3CCCC3)c3ccccc3n2)cc1 | 100 | 100 | 10
17 | O=C(NCCCCN1CCC(c2ccc(C(F)(F)F)cc2C(F)(F)F)CC1)c1ccc(NC(=O)c2ccc(Cl)cc2)cc1 | 99 | 59 | 4
18 | COc1cc(NC(=O)C(c2ccc(Cl)cc2)C(C)C)cc(OC)c1 (centres undefined) | 99 | 98 | 5
19 | Cc1cc(=NN=Cc2ccccc2F)c2cccc(C)c2[nH]1 | 100 | 14 | 7
20 | Br.C[C@@H](COc1ccc(-c2ccccc2)cc1)CON1C(N)=NC(N)=NC1(C)C | 96 | 96 | 62
21 | O=C(/C=C/c1ccc(Cl)c(Cl)c1)NC1CCC(CN2CCC(c3coc4ccccc34)CC2)CC1 (centres undefined) | 100 | 41 | 40

Row | Structure (SMILES) | Inhibition (Plasmodium falciparum [1]) [%] | Inhibition (Plasmodium falciparum [2]) [%] | Inhibition (HepG2) [%]
22 | Cc1nnsc1C(=O)Nc1cccc(-c2ccc(-c3nc4ccccc4[nH]3)s2)c1 | 89 | 13 | 55
23 | O=C(O)c1cccnc1Sc1ccc(Cl)cc1 | 100 | 4 | 5
24 | CCCCOc1cc2ncc(C(=O)OCC)c(O)c2cc1OCCCC | 97 | 96 | 0
25 | O=C(O)C(F)(F)F.c1cc(-c2ccc(CNCCCn3ccnc3)cc2)cc(-c2nc3ccccc3[nH]2)c1 | 100 | 100 | 17
26 | Cc1cccc2nc(-c3ccc(-c4ccc(CN5CCCCC5)cc4)cc3)[nH]c12.O=C(O)C(F)(F)F | 100 | 99 | 27
27 | COc1cc(-n2c(CN3CCCC3)nc3cc(-c4ccc(Cl)cc4)sc3c2=O)ccc1OCCN1CCCC1.O=C(O)C(F)(F)F | 94 | 90 | 66
28 | COc1cc([N+](=O)[O-])ccc1NC(=O)c1cc(Cl)ccc1O | 87 | 100 | 92
29 | Nc1ncnc2cc(-c3cccc(S(N)(=O)=O)c3)sc12 | 98 | 99 | 13
30 | Cl.O=C(NCCCCN1CCC(c2ccc3c(c2OCCO)CCCC3)CC1)c1ccc(-c2ccc(C(F)(F)F)cc2)cc1 | 98 | 38 | 100
31 | CC(C)CCn1c(Sc2ccc(C#N)c([N+](=O)[O-])c2)nnc1-c1ccccc1Cl | 93 | 38 | 20
32 | O=C(Nc1cccc(N2CCC(NCCCc3ccncc3)CC2)c1)c1cccc(C(F)(F)F)c1 | 96 | 50 | 11
33 | O=C(Nc1ccc([N+](=O)[O-])cc1)Nc1cc(C(F)(F)F)ccc1F | 89 | 46 | 8
34 | COc1cc(C2CCN(CCCCNC(=O)c3ccc(NC(=O)c4ccc(Cl)c(Cl)c4)cc3)CC2)ccc1OC(C)C | 100 | 96 | 45
35 | CC(C)(C)c1ccc(CN2CCC(CNC(=O)c3cc(-c4cccc(C(F)(F)F)c4)cs3)C2)cc1.O=C(O)C(F)(F)F (centres undefined) | 100 | 84 | 80
36 | Cc1cccc2nc(-c3ccc(-c4cccc(CN5CCC(C(N)=O)CC5)c4)cc3)[nH]c12.O=C(O)C(F)(F)F | 87 | 16 | 9
37 | CCOc1cc(NCCSCc2nc[nH]c2C)nc2ccccc12 | 92 | 10 | 4
38 | Nc1ccc(-c2nc3cc(Oc4ccc5[nH]c(-c6ccc(N)cc6)nc5c4)ccc3[nH]2)cc1 | 100 | 99 | 18
39 | O=C(N[C@H]1CCN(CCc2ccc(O[C@H]3CCNC3)c(Cl)c2)C1)c1ccc(Cl)c(Cl)c1.O=C(O)C(F)(F)F | 100 | 0 | 26
40 | COc1cccc(NC(=O)Nc2ccc(Nc3nc(C)cc(N(C)C)n3)cc2)c1 | 100 | 100 | 14
41 | O=C(Nc1ccc(-c2nc3ccccc3[nH]2)cc1)c1cccc([N+](=O)[O-])c1 | 100 | 56 | 45
42 | Cc1cnc(NC(=O)c2cn(-c3ccccc3)nc2-c2cccs2)s1 | 91 | 1 | 0

Row | Structure (SMILES) | Inhibition (Plasmodium falciparum [1]) [%] | Inhibition (Plasmodium falciparum [2]) [%] | Inhibition (HepG2) [%]
43 | O=C(/C=C/c1ccc(Cl)cc1)NCCCCCN1CCCC(C(=O)Nc2ccc(Cl)c(Cl)c2)C1 (centres undefined) | 96 | 3 | 27
44 | COc1cccc(Nc2nccc(NCC(O)c3cccc(C(F)(F)F)c3)n2)c1 (centres undefined) | 96 | 27 | 6
45 | Cc1cc(NCc2ccccc2)nc(NCc2ccccc2)n1 | 91 | 18 | 21
46 | COc1cc2nc(NCCC(C)C)n3nc(-c4ccccc4)nc3c2cc1OC | 94 | 97 | 0
47 | CN(C)CCCOc1ccc(CCCCc2ccc(Cl)cc2C(=O)c2ccccc2)cc1.O=C(O)C(=O)O | 92 | 8 | 8
48 | CCCN(CCC)C(=S)N/N=C1/C(=O)Nc2ccccc21 | 97 | 86 | 28
49 | NCc1ccc(-c2cccc(CNC3CCN(Cc4ccccc4)CC3)c2)cc1.O=C(O)C(F)(F)F | 100 | 50 | 24
50 | O=C(Nc1cccc(CN2CCN(Cc3ccc(O)cc3)CC2)c1)c1cc2ccccc2o1.O=C(O)C(F)(F)F | 81 | 12 | 8
51 | Cc1ccc(-c2cncc(-c3cc(NC4CCN(Cc5ccccc5)CC4)nc(-c4ccccc4)n3)c2)cc1 | 100 | 66 | 0
52 | CN1CCN(c2ccnc3ccc(NC(=O)Nc4ccc(Br)cc4)cc23)CC1 | 100 | 99 | 12
53 | COc1ccc(F)cc1-c1ccc(C(=O)N2CCCN(c3ccc(C#N)cn3)CC2)cc1 | 99 | 100 | 9
54 | O=C(Nc1ccc(OC2CCN(Cc3ccc(F)cc3)C2)cc1)c1cccs1.O=C(O)C(F)(F)F (centres undefined) | 94 | 92 | 2
55 | c1ccc(OCCCCN2CCCCC2)cc1 | 95 | 1 | 2
56 | Cc1cc(O)c2c(c1)OC(C)(C)C=C2C1=CCN(Cc2ccccc2)CC1 | 96 | 1 | 0
57 | COC(=O)c1cccc(NC(=O)NC2CCN(c3ccnc(Nc4cc(OC)c(OC)c(OC)c4)n3)C2)c1 (centres undefined) | 99 | 68 | 7
58 | CC(CN1CCN(C)CC1)C(=O)Nc1cccc(-c2cccc(-c3nc4cc(F)ccc4[nH]3)c2)c1 (centres undefined) | 100 | 78 | 23
59 | CCN1CCC(N(Cc2ccc(-c3ccc(C(F)(F)F)cc3)cc2)C(=O)Cn2c(CCc3cccc(F)c3F)cc(=O)c3ccc(OCc4ccccc4)cc32)CC1.O=C(O)C(O)C(O)C(=O)O | 100 | 86 | 60
60 | Cc1c(C(=O)NCc2ccncc2)sc2nc(-c3cccc([N+](=O)[O-])c3)cn12 | 97 | 29 | 18
61 | O=C(Nc1ccc(-n2ccc(C(F)(F)F)n2)cc1)c1cccs1 | 89 | 67 | 6
62 | CCCn1c(Sc2ccc(C#N)c([N+](=O)[O-])c2)nnc1-c1cc(OC)cc(OC)c1 | 98 | 79 | 24
63 | COc1cccc(CC(=O)N2CCC(n3c(C)nc4ccc(F)cc43)CC2)c1 | 100 | 99 | 0
